# The supplement of paper PMC10127200
# Counter-ions that a name gives are not always drawn.
# How the values were obtained:
# Test in all cases: Euclidean distance of Cell Painting phenotypic profile (signed KS, 77 features) to DMSO centroid (dimensionless distance); 5 or 10 uM (library dependent); higher = stronger phenotypic change vs DMSO (phenoactivity)
# Conditions in all cases: 48 h
# 786-O = tested on: 786-O
# Method in brief: (§1)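 Five cancer lines and a healthy fibroblast line received library compounds at 10 or 5 uM (library-dependent, 0.1% DMSO final) for 48 h. Stained cells were imaged confocally at 20X (9 fields/well). Harmony extracted 77 features, each scored as a signed Kolmogorov-Smirnov statistic against same-plate vehicle wells. Profiles were plate-position corrected, correlation-weighted and replicate-averaged at the top dose. Phenoactivity is the Euclidean distance from each profile to the median vehicle profile.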
# A549 = tested on: A549
# Method in brief: as §1
# DU145 = tested on: DU145
# Method in brief: as §1
# FB = tested on: FB
# Method in brief: as §1
# HEPG2 = tested on: HEPG2
# Method in brief: as §1
# OVCAR4 = tested on: OVCAR4
# Method in brief: as §1
Compound,Euclidean distance (786-O),Euclidean distance (A549),Euclidean distance (DU145),Euclidean distance (FB),Euclidean distance (HEPG2),Euclidean distance (OVCAR4)
CC[C@H]1OC(=O)C[C@@H](O)[C@H](C)[C@@H](O[C@@H]2O[C@H](C)[C@@H](O)[C@H](N(C)C)[C@H]2O)[C@@H](CCN2C[C@H](C)C[C@H](C)C2)C[C@@H](C)C(=O)/C=C/C(C)=C/[C@@H]1CO[C@@H]1O[C@H](C)[C@@H](O)[C@@H](OC)[C@H]1OC [Tilmicosin],0.767,0.579,0.777,0.841,1.09,0.801
CC(C)(C#N)c1cc(Cn2cncn2)cc(C(C)(C)C#N)c1 [Anastrozole],1.11,0.727,0.702,0.902,0.572,1.41
CN1CCCC(n2nc(Cc3ccc(Cl)cc3)c3ccccc3c2=O)CC1 (stereo not given) [Azelastine HCl],1.09,0.991,0.881,2.15,1.14,0.789
O=C(O)c1ccc(N2C(=O)/C(=C\c3ccc(-c4ccc([N+](=O)[O-])cc4)o3)C=C2c2ccccc2)cc1,0.841,1.23,0.74,0.72,1.83,0.995
N=C1CCCN1Cc1[nH]c(=O)[nH]c(=O)c1Cl.O=c1[nH]c(=O)n([C@H]2C[C@H](O)[C@@H](CO)O2)cc1C(F)(F)F,3.51,3.48,3.37,1.25,3,3.04
C[C@H](CCC(=O)O)[C@H]1CC[C@H]2[C@@H]3C[C@H](O)[C@@H]4C[C@H](O)CC[C@]4(C)[C@H]3CC[C@]12C [Hyodeoxycholic acid (HDCA)],1.08,0.973,0.585,0.898,0.401,1.37
C[C@H]1CNC(=O)c2cnn3ccc(nc23)N[C@H](C)c2cc(F)ccc2O1,4.06,4.83,5.02,3.45,2.14,4.45
NC(=O)NC1NC(=O)NC1=O (stereo not given) [Allantoin],0.856,0.693,1.19,0.801,3.52,1.68
C[C@H]1[C@H](C)CC[C@]2(C(=O)O[C@@H]3O[C@H](CO[C@@H]4O[C@H](CO)[C@@H](O[C@@H]5O[C@@H](C)[C@H](O)[C@@H](O)[C@H]5O)[C@H](O)[C@H]4O)[C@@H](O)[C@H](O)[C@H]3O)CC[C@]3(C)C(=CC[C@@H]4[C@@]5(C)C[C@@H](O)[C@H](O)[C@@](C)(CO)[C@@H]5[C@H](O)C[C@]43C)[C@H]12 [Madecassoside],0.76,0.636,0.932,1.03,0.483,1.28
Cc1nc2n(c(=O)c1CCN1CCC(c3noc4cc(F)ccc34)CC1)CCCC2 [Risperidone],1.21,0.71,0.723,1.08,0.51,0.674
C/C(=C\C(=O)Nc1ccccc1C(=O)O)c1ccc2ccccc2c1,0.939,1.46,1.76,1.59,0.714,0.731
CN(C)CCC=C1c2ccccc2CCc2ccccc21 [Amitriptyline HCl],1.34,1.54,1.54,1.52,1.48,1.99
Cc1ccc(C(=O)N(CCCN)[C@@H](c2oc3cc(Cl)ccc3c(=O)c2Cc2ccccc2)C(C)C)cc1,3.9,3.16,3.86,2.4,2.19,3.2
CCCCC(=O)N(Cc1ccc(-c2ccccc2-c2nnn[nH]2)cc1)[C@H](C(=O)O)C(C)C [Valsartan],1.68,1.17,0.682,0.799,0.48,0.776
CS(=O)(=O)c1ccc(-c2cnc(N)c(C(=O)Nc3ccccc3)n2)cc1,0.811,2.05,1.29,1.27,1.07,1.23
COC(=O)c1ccccc1O [Methyl salicylate],0.625,0.514,0.585,0.713,0.768,0.636
CO[C@H]1C[C@@H]2CC[C@@H](C)[C@@](O)(O2)C(=O)C(=O)N2CCCC[C@H]2C(=O)O[C@H]([C@H](C)C[C@@H]2CC[C@@H](OC(=O)C(C)(CO)CO)[C@H](OC)C2)CC(=O)[C@H](C)/C=C(\C)[C@@H](O)[C@@H](OC)C(=O)[C@H](C)C[C@H](C)/C=C/C=C/C=C/1C,3.03,1.74,1.55,2.95,1.69,2.08
CC(=O)O[C@]1(C(C)=O)CC[C@H]2[C@@H]3C=C(Cl)C4=CC(=O)[C@@H]5C[C@@H]5[C@]4(C)[C@H]3CC[C@@]21C [Cyproterone Acetate],1.3,0.841,0.95,0.862,1.95,0.974
C[C@H]1O[C@@H](O[C@H]2[C@@H](O)C[C@H](O[C@H]3[C@@H](O)C[C@H](O[C@H]4CC[C@@]5(C)[C@H](CC[C@@H]6[C@@H]5C[C@@H](O)[C@]5(C)[C@@H](C7=CC(=O)OC7)CC[C@]65O)C4)O[C@@H]3C)O[C@@H]2C)C[C@H](O)[C@@H]1O [Digoxin],6.92,5.56,6.87,4.48,3.09,6.68
C[C@@H]1COC(Nc2ccc3ncnc(Nc4ccc(OCc5nccs5)c(Cl)c4)c3c2)=N1 [Varlitinib],1.45,1.22,1.15,1.15,2.16,1.56
COC(=O)C1=CO[C@@H](O)[C@@H]2C(CO)=CC[C@H]12 [Genipin],1.19,1.13,0.882,1.15,0.828,1.35
CC(C)Cc1ccc(C(C)C(=O)O)cc1 (stereo not given) [Ibuprofen],0.948,0.452,0.996,0.827,0.86,0.689
O=C(CCCCCCC(=O)Nc1ccccc1)NO [Vorinostat (SAHA. MK0683)],3.44,2.96,3.15,3.77,3.15,2.85

Compound,Euclidean distance (786-O),Euclidean distance (A549),Euclidean distance (DU145),Euclidean distance (FB),Euclidean distance (HEPG2),Euclidean distance (OVCAR4)
O=C(Nc1ccc(-c2ccnc(Nc3ccc(N4CCOCC4)cc3)n2)cc1)C1CCCN1 (stereo not given),0.834,1.49,1.24,1.52,1.48,0.844
Nc1[nH]cnc2ncnc1-2 [Adenine sulfate],1.69,0.409,1.17,0.763,0.765,0.878
O=C(O)c1cccc(-c2noc(-c3ccccc3F)n2)c1 [Ataluren (PTC124)],1.05,0.791,1.17,1.13,0.816,1.51
COc1ccc(CNCc2cccc3ccccc23)cc1,1.72,1.46,0.984,1.27,0.933,1.04
CC#C[C@]1(O)CC[C@H]2[C@@H]3CCC4=CC(=O)CCC4=C3[C@@H](c3ccc(N(C)C)cc3)C[C@@]21C [Mifepristone],1.22,1.62,1.48,1.13,1.01,1.14
C#CCN(C)CCCOc1ccc(Cl)cc1Cl [Clorgyline HCl],0.821,0.714,0.727,1.14,0.806,0.745
Cc1cnc(Nc2ccc(N3CCN(C)CC3)cc2)nc1Nc1cccc(S(=O)(=O)NC(C)(C)C)c1,3.77,4.93,3.18,3.58,2.58,3.26
CCCCC(F)(F)[C@@]1(O)CC[C@H]2[C@@H](CC(=O)[C@@H]2CCCCCCC(=O)O)O1 [Lubiprostone],1.06,1.09,1.21,1.29,0.966,1.1
CCOC(=O)N1c2ccc(C(F)(F)F)cc2[C@@H](N(Cc2cc(C(F)(F)F)cc(C(F)(F)F)c2)C(=O)OC)C[C@H]1CC [Torcetrapib],1.3,0.836,1.01,0.99,0.467,1.29
CSCC[C@H](N)C(=O)O [L-methionine],1.08,0.829,1.25,0.928,0.685,1.71
CC(c1cc2ccccc2s1)N(O)C(N)=O (stereo not given) [Zileuton],1.8,0.949,0.621,1.2,1.12,1.11
CCN(CC)CCCC(C)Nc1c2ccc(Cl)cc2nc2ccc(OC)cc12 (stereo not given) [Quinacrine Dihydrochloride Dihydrate],4.25,5.06,4.71,6.12,4.78,4.71
CCc1cnn2c(NCc3ccc[n+]([O-])c3)cc(N3CCCC[C@H]3CCO)nc12,3.35,2.78,3.2,3.11,2.64,3.58
CCCN1C[C@H](C)[C@@H](O)[C@](C)(O)[C@@H](CC)OC(=O)[C@H](C)[C@@H](O[C@H]2C[C@@](C)(OC)[C@@H](O)[C@H](C)O2)[C@H](C)[C@@H](O[C@@H]2O[C@H](C)C[C@H](N(C)C)[C@H]2O)[C@](C)(O)C[C@H]1C [Gamithromycin],1.26,1.03,1.98,1.12,1.08,1.05
C[C@]12C=CC(=O)C=C1CC[C@@H]1[C@@H]2[C@@H](O)C[C@@]2(C)[C@H]1CC[C@]2(O)C(=O)CO [Prednisolone],1.51,2.15,2.31,1.67,2.12,2.19
COCCc1ccc(OCC(O)CNC(C)C)cc1 (stereo not given) [Metroprolol succinate],0.936,0.527,0.62,1.14,0.935,1.9
COc1cccc2c1C(=O)c1c(O)c3c(c(O)c1C2=O)C[C@@](O)(C(=O)CO)C[C@@H]3O[C@H]1C[C@H](N)[C@H](O[C@@H]2CCCCO2)[C@H](C)O1 [Pirarubicin],3.6,4.43,3.47,4.28,4.37,4.83
CCOc1nc2cccc(C(=O)O)c2n1Cc1ccc(-c2ccccc2-c2noc(=O)[nH]2)cc1 [Azilsartan],0.834,0.784,0.835,0.563,0.88,0.784
CCC(=O)Nc1cccc(Oc2nc(Nc3ccc(N4CCN(C)CC4)cc3OC)ncc2Cl)c1,1.62,1.63,0.903,1.15,1.61,1.26
OCCn1cc(-c2cnc3nnn(Cc4ccc5ncccc5c4)c3n2)cn1,0.916,0.988,0.98,0.792,1.2,1.08
CN[C@H]1CC[C@@H](c2ccc(Cl)c(Cl)c2)c2ccccc21 [Sertraline HCl],2.46,2.13,1.74,2.83,4.1,2.02
N=C(N)c1ccc(N=NNc2ccc(C(=N)N)cc2)cc1 [Diminazene Aceturate],1.25,1.11,1.1,0.72,2.06,0.868
